{"source": "PubChem BioAssay (EPA / NIEHS)", "note": "Activity calls are given as the source filed them. The calls were made as follows: active = hit-call score of the fitted dose curve at least 0.9, where 1 is the maximum; inactive = score below 0.9."}
{"molecular_target": "Hepatocyte nuclear factor 6 (Homo sapiens) (UniProt Q9UBC0)", "sequence (Q9UBC0 whole entry, looked up, the tested form may be a part)": "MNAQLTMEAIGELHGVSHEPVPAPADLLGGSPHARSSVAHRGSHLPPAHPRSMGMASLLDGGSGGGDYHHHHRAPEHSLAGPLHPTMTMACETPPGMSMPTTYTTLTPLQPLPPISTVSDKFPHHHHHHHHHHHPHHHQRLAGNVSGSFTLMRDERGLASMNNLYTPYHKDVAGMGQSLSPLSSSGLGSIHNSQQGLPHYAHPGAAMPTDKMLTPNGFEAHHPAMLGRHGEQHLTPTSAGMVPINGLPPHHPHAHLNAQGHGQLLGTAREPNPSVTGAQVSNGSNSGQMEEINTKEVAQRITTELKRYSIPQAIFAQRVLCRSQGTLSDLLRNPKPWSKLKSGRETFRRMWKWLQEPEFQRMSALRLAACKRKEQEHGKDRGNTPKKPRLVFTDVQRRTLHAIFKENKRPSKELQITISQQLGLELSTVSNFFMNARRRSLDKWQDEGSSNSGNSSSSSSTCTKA", "test": "ATG_HNF6_CIS: Attagene CIS-FACTORIAL HepG2 Assay for human Hepatocyte Nuclear Factor 6 (HNF6) (AID 2282952)", "conditions": "HepG2 Attagene cis-factorial HNF6 reporter transcription; actives raise or lower the signal", "how_it_was_run": "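Readout: fluorescent reporter-transcript fragments resolved by capillary electrophoresis after RT-PCR, reflecting endogenous factor activity in transfected HepG2. Exposure 24 h. Gain or loss of signal fitted bidirectionally against DMSO.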"}
{"smiles": "O=C1CCC(=O)N1Cl", "outcome": "inactive"}
{"smiles": "OC1CCCCCCCCCCC1", "outcome": "inactive"}
{"smiles": "COC(=O)c1cc(Cl)ccc1[N+](=O)[O-]", "outcome": "inactive"}
{"smiles": "c1ccc2c(c1)ccc1ncccc12", "outcome": "inactive"}
{"smiles": "O=C(Nc1ccccc1SSc1ccccc1NC(=O)c1ccccc1)c1ccccc1", "outcome": "inactive"}
{"smiles": "Cc1cccc(OCCOc2cccc(C)c2)c1", "outcome": "inactive"}
{"smiles": "c1ccc(CNCc2ccccc2)cc1", "outcome": "inactive"}
{"smiles": "CC(C)CCCCCOC(=O)CCS", "outcome": "inactive"}
{"smiles": "O=c1[nH]c(=O)c2[nH]c(=O)[nH]c2[nH]1", "outcome": "inactive"}
{"smiles": "O=C(OCC1CCC2OC2C1)C1CCC2OC2C1", "note": "(stereo not drawn)", "outcome": "inactive"}
{"smiles": "C=CC(=O)OCCOC(=O)C=C", "outcome": "inactive"}
{"smiles": "O=c1[nH]nc(-c2ccc([N+](=O)[O-])o2)o1", "outcome": "inactive"}
{"smiles": "CCOC(=O)CC(C(C)=O)C(C)=O", "outcome": "inactive"}
{"smiles": "O=C1CCCN1CCO", "outcome": "inactive"}
{"smiles": "CCCCCCCCC(=O)OCC", "outcome": "inactive"}
{"smiles": "CC(C)C1=CC2=CC[C@@H]3[C@](C)(CCC[C@@]3(C)C(=O)O)[C@H]2CC1", "outcome": "inactive"}
{"smiles": "O=C1CCCCCCCCCCC(=O)OCCO1", "outcome": "inactive"}
{"smiles": "CCCCCCCCCCCCCCCCCC#N", "outcome": "inactive"}
{"smiles": "CC(=O)Nc1ccc2c(c1)Cc1cc(NC(C)=O)ccc1-2", "outcome": "inactive"}
{"smiles": "CCCCCCCCCCCCCOP(=O)(O)O", "outcome": "inactive"}
{"smiles": "CC(C)(C)C1CCCCC1=O", "note": "(stereo not drawn)", "outcome": "inactive"}
{"smiles": "SCCc1cnccn1", "outcome": "inactive"}
{"smiles": "COc1ccc(NC(C)=O)cc1N", "outcome": "inactive"}
{"smiles": "CCC(CO)CO", "outcome": "inactive"}
{"smiles": "COc1c2ccoc2cc2oc(=O)ccc12", "outcome": "inactive"}
{"smiles": "O=C(Nc1ccccc1)c1ccccc1O", "outcome": "inactive"}
{"smiles": "C=C[Si](OC(C)=O)(OC(C)=O)OC(C)=O", "outcome": "inactive"}
{"smiles": "Cc1ccc2c(c1)C(=O)c1ccccc1C2=O", "outcome": "inactive"}
